# An excerpt weighted towards active compounds, which were near 2.9% of everything screened.
# HEK293 viab = counter-screen for SNCA expression inhibitors: cell viability; 0.12% of 150,000 active; Potency, µM (top dose mostly 57.1 µM), inactives show top-dose activity change, negative = cytotoxicity, usual class: cytotoxic; HEK-293-SNCA-luc viability, GF-AFC fluorescence, 24 h; AID 1671193;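 further: potency means the concentration at half of the fitted maximal effect; 0% = DMSO-treated cells and -100% = medium-only wells without cells; nearly all actives have a fitted effect of over 30% in size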
#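 HEK-293-SNCA-luc cells (1500/well) plated 24 h, then exposed 24 h to a dilution series; GF-AFC added 30 min at 37C, fluorescence 405/540 nm; normalised to medium-only and DMSO wells, Hill fit.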
# KDM5B inhibitor = blocks human KDM5B histone demethylase activity. 2.6% of 220,000 active. Potency, µM (series often up to 57.7 µM), hits mostly inhibitors. KDM5B demethylase, FDH-coupled NADH fluorescence (FDH is formaldehyde dehydrogenase). Q9UGL1; further: potency means the concentration at half of the fitted maximal effect; 0% is about no effect; nearly all actives have a fitted effect of over 70% in size
#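 qHTS format, multiple compound concentrations. Buffer 50 mM HEPES pH 7.5/0.01% Tween-20; 200 nM KDM5BΔAP final; 10 min compound preincubation; substrate-mix levels 12.5 µM peptide, 25 µM α-KG, 0.25 mM NAD⁺; 30 min RT; ΔRFU.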
# IP6K1 inh = IP6K1 kinase inhibition; IP6K1 kinase, ADP-Glo luminescence, 2 h; hits give low values; activity change, % (series mostly up to about 58 µM); 0.81% of 140,000 active; in the data active means activity change below about -25%; further: on the % scale 0 is the no-effect control and ±100 the full control effect
# Target sequence (Q92551 whole entry, looked up): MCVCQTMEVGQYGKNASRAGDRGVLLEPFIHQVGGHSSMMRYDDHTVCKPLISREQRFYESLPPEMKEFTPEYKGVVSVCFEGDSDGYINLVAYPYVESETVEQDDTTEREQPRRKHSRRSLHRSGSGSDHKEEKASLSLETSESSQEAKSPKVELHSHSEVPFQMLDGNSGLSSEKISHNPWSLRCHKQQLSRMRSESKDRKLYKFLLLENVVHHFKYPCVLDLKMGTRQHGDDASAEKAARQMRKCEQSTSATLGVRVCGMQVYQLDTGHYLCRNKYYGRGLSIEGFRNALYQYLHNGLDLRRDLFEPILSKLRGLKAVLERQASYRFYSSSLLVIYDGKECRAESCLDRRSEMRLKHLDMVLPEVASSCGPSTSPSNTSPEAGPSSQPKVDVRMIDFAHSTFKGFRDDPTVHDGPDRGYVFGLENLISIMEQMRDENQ
#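 ADP-Glo luminescence measures ADP made by human IP6K1 during a 2 h RT reaction with ATP/IP6 (mix at 1.3 mM/130 uM); top library doses 57.5 and 19.1 uM final.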
# SNCA expr inhib = reduces expression of the alpha-synuclein gene. 0.17% of 140,000 active. Potency, µM (doses to about 57.2 µM), without a hit: at the highest dose activity change, negative = inhibition, usual class: inhibitors. HEK-293 SNCA-luciferase knock-in, luminescence, 24 h;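 further: potency means the concentration at half of the fitted maximal effect; plate controls were DMSO cells for no effect and cell-free wells for full effect; nearly all actives have a fitted effect of over 45% in size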
# Starred values were filed as active, the others as inactive; i = inactive; ? = inconclusive; · = no result given; [ ] = dose if it differs, or a comment. Unless noted, the call rests on the fitted dose curve; in most records, active means well fitted curve in the direction sought with a large enough effect; inconclusive means small, poorly fitted or top-dose-only effect, or another doubt; inactive means no such curve, though single readings can be large; an effect the other way counts as inactive or inconclusive.
SMILES,HEK293 viab,KDM5B inhibitor,IP6K1 inh,SNCA expr inhib
O=C1COc2ccc(Nc3ccccc3)nc2CN1Cc1ccccc1,-6%[87.6 µM],?,-21,-28%[87.6 µM]
c1cncc(COc2cc3c(cn2)NCCN(Cc2ccsc2)C3)c1,2%[87.6 µM],35µM*,-17,-18%[87.6 µM]
O=C1[C@@H]2C[C@@H](CN2C(=O)c2cncnc2)Oc2ccccc2N1Cc1ccc(OC(F)(F)F)cc1,4%,i,5,-3%
COc1cccc(Nc2ncc3c(n2)C(C)(C(=O)NCc2ccc4c(c2)OCO4)CC3)c1 (stereo not drawn),?,?,-9,?
Fc1ccc(CN2CCNc3cnc(-c4ccccc4)cc3C2)cc1F,?,35µM*,-8,?
Cc1cccc(CC(=O)NC2CCN(c3cc(-c4cccs4)[nH]n3)C2)c1 (stereo not drawn),-14%,?,6,5%
CCN(C(=O)c1c(O)c2c(Cl)cccc2n(C)c1=O)c1ccccc1,?,·,·,5.4µM*
CC(C)OC(=O)N1CCC(COc2cnc3c(ccn3CC(N)=O)c2)CC1,3%[87.6 µM],40µM*,-8,21%[87.6 µM]
CCc1ccc(/C=C/C(=O)c2cc3cccc(OC)c3oc2=O)cc1,·,i,·,·
Cn1nnnc1C1CCCN(C(=O)c2ccccc2)C1 (stereo not drawn),17%,i,-9,5%
CN1CC(=O)N(C2CCCNCC2)Cc2c(NC3CCCCC3)ncnc21 (stereo not drawn),6%,?,8,6%
Cc1cccc(OCC2(CNC(=O)c3cc(C)on3)C[C@@H](O)[C@@H](O)C2)n1 (stereo partly drawn),0%[87.6 µM],?,-3,30%[87.6 µM]
COCCOc1nc2c(c(=O)n(C)c(=O)n2C)n1Cc1ccc(C)cc1,·,i,·,·
COc1ccc(CC(=O)N2CCCN(c3cc(-c4ccccc4)[nH]n3)CC2)cc1,2%,22µM*,8,-13%
O=C(NCCc1nc(-c2cccnc2)n[nH]1)C1NCCc2[nH]cnc21 (stereo not drawn),-14%,7.9µM*,6,-24%
CCN(CC)Cc1nnc2cc(-c3nc(-c4ccccc4)no3)ccn12,-6%,20µM*,-3,86%
Cc1nnc2n1CCC(NC(=O)c1cccn1C)CC2 (stereo not drawn),6%,20µM*,-2,24%
CC(C)c1c2cc(-c3ccnc(NC4CCC(NC5CCOCC5)CC4)n3)ccc2nn1C (stereo not drawn),-26%,·,-10,·
C=CC(=O)Nc1cccc(Nc2nc(NC3CCC(N(C)C)CC3)nc3c2ncn3C(C)C)c1 (stereo not drawn),?,·,·,3µM*
O=C(NCc1nnc2c(-c3nc(C4CC4)no3)cccn12)c1cc(Cl)ccc1F,4%,28µM*,-1,-14%
CCOC(=O)c1c(C)[nH]c(C)c1S(=O)(=O)NCC(=O)Nc1cc(Cl)ccc1OC,-3%,i,-1,13%
COc1ccc(C)cc1Nc1nc(-c2cccc(Cl)c2)c2c(n1)-c1ccccc1OC2,1%,i,-14,21%
CC(C)(C)c1nnc(Nc2ccc(Br)cc2)[nH]c1=O,·,i,·,·
Cc1ccc(C(=O)N[C@H]2CO[C@H]3[C@@H]2OC[C@@H]3Nc2nccc(-c3ccc4c(c3)OCO4)n2)cc1,-8%,28µM*,-4,-1%
O=C(c1ccoc1)N1CCC(Nc2cccn3ncnc23)CC1,2%,13µM*,13,-11%
SMILES,HEK293 viab,KDM5B inhibitor,IP6K1 inh,SNCA expr inhib
COc1ccc(/C=C/C(=O)OCCN(C)C(C)(C)C)cc1,·,i,·,·
CN(C)c1ncc2c(n1)C(C)(C(=O)NCc1ccc3c(c1)OCO3)CCC2 (stereo not drawn),3%[87.6 µM],32µM*,-3,-26%[87.6 µM]
O=C1CC2(CCN(Cc3ccsc3)CC2)Oc2ccccc21,10%[87.6 µM],35µM*,11,132%[87.6 µM]
CCCNC(=O)C1(CCO)CCN(c2ncccn2)C1 (stereo not drawn),10%,?,2,47%
O=C(NCc1ccccc1)c1ccc2nccn2c1,-2%[87.6 µM],·,8,172%[87.6 µM]
Cn1c(C(=O)NCCN2CCOCC2)nc2nc(-c3ccccc3)c(Cl)cc21,10%[87.6 µM],35µM*,6,30%[87.6 µM]
CCC(C)CC(=O)OC1C(=O)C(CO)=CC(O)C1C(C)C (stereo not drawn),19µM*,·,-8,·
COCC(=O)Nc1ccc(-c2noc([C@@H]3CCCN3Cc3ccc(NC(C)=O)cc3)n2)cn1,-3%,i,15,2%
COc1ccccc1N(C)S(=O)(=O)c1ccc(C(=O)Nc2cccc(C)c2C)cc1,·,i,·,·
COc1ccccc1-c1ccnc(N[C@H]2CO[C@H]3[C@@H]2OC[C@@H]3NS(=O)(=O)c2ccc3ccccc3c2)n1,0%,?,-3,5%
